# According to PubChem BioAssay AID527 (NMMLSC, 2006):
# Out of some 24,000 compounds screened, about 65 (0.3%) were called active.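 How the source made its calls: active means share of bacteria positive for the green fluorescent reporter and its mean brightness both inhibited by 50% or more; inactive means the rest, inconclusive results apart.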 This excerpt belongs to a sample that is enriched for actives.
# Assay: blockers of AIP-driven agr signalling in S. aureus – RNAIII-GFP reporter, flow cytometry, primary screen (AID 527);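 further: 0% = AIP-stimulated control and 100% = unstimulated bacteria without AIP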
# Conditions: S. aureus RN6390 RNAIII-GFP reporter, AIP-induced, flow cytometry 3 h, at 2 µM, stronger effect = higher value
# [1] = measured here: inhibition of GFP MFI
SMILES,inhibition,inhibition [1] [%]
COc1ccc(NC(=O)CCNC(=O)Cn2ccc3ccccc3c2=O)c(OC)c1,-1.1% (inactive),-13.6
CCOc1ccc(C2C(C(=O)NC)=C(C)Nc3nc4ccccc4n32)cc1OC (centres undefined),2.9% (inactive),6.8
O=C(CSc1nc2ccccc2o1)N1CCN(c2ccc(Cl)cc2)CC1,0.5% (inactive),5.2
CC(=O)C1C(c2cccc(Oc3ccccc3)c2)NC(=O)NC1(O)C(F)(F)F (centres undefined),18.4% (inactive),32
C=CCSc1nc2c(c(=O)[nH]1)C(C(C)C)C(C#N)=C(N)O2 (centres undefined),2.6% (inactive),27.2
O=C(Nc1nccs1)C1CCCN1S(=O)(=O)c1cccc2cccnc12 (centres undefined),10.8% (inactive),6.8
CCOc1ccc(/C(O)=C2/C(=O)C(=O)N(Cc3cccnc3)C2c2ccc(N(C)C)cc2)c(C)c1 (centres undefined),-1.8% (inactive),-3.1
CCOc1ccc(Cn2nnc(C(=O)Nc3ccc(OC)cc3OC)c2N)cc1,-0.3% (inactive),-4.3
CCOC(=O)Cn1c(=O)oc2cc(S(=O)(=O)N(C)Cc3ccco3)ccc21,-6.4% (inactive),-10.2
c1ccc(-c2cn3cccnc3n2)cc1,-2.7% (inactive),-34.3
Cn1c(COc2ccc(Cl)cc2)nc2ccccc2c1=O,-6.8% (inactive),-42.8
N#CCCn1cnc2ccccc21,2.1% (inactive),38.9
Clc1ccc(Cc2nn3c(-c4ccncc4)nnc3s2)cc1,0.3% (inactive),5.4
Cc1cccn2c(=O)c3cc(C(=O)NCc4ccccn4)n(C)c3nc12,-3.5% (inactive),-9.7
COc1cc(C2C(C#N)=C(N)Oc3n[nH]c(-c4ccccn4)c32)cc(OC)c1OC (centres undefined),-3.4% (inactive),8.1
CCN(CC)CCNC(=O)Cn1cnc2sc(C)c(S(=O)(=O)N3CCOCC3)c2c1=O,-4.4% (inactive),-7.2
CCOC(=O)c1ccc(Nc2cc(C)nc3nc(C)nn23)cc1,-5.5% (inactive),-32.8
CCC1=C(C(=O)OC)C(c2cc(OC)ccc2OC)C(C#N)=C(N)O1 (centres undefined),-0.3% (inactive),1.1
COc1cccc(-c2nnc(NC(=O)c3ccc(S(=O)(=O)N(CC(C)C)CC(C)C)cc3)o2)c1,14.3% (inactive),15.6

SMILES,inhibition,inhibition [1] [%]
COC(=O)c1ccc(NC(=O)C(C)N2C(=O)c3ccccc3C2=O)cc1 (centres undefined),-1.2% (inactive),-12.9
COc1cc2[nH]c(=S)n(CCN3CCCCC3C)c(=O)c2cc1OC (centres undefined),2.3% (inactive),17.7
CCCOC(=O)c1cc2ccccc2oc1=O,3.4% (inactive),8.3
CC(C)CCNC(=O)CCNS(=O)(=O)c1ccc(Cl)cc1,2.3% (inactive),8
Nc1scc(-c2ccncc2)c1Cl,0.4% (inactive),15.1
CCOC(=O)c1cn(CC(=O)Nc2ccc(C(C)C)cc2)nn1,2.3% (inactive),13.3
COc1cc(C(O)c2nc3ccccc3n2C)cc(OC)c1OC (centres undefined),-4% (inactive),-99.6
CSc1cccc(NC(=O)C2CCCN2S(=O)(=O)c2ccc3c(c2)CCC(=O)N3)c1 (centres undefined),8.9% (inactive),21
CCOCCCN1C(=O)CN(C2CCCCC2)C(=O)C1c1ccc(OCC)c(OC)c1 (centres undefined),0.8% (inactive),4.3
Cc1nc2ccc(S(=O)(=O)NC(C(=O)N3CCCCCC3)C(C)C)cc2s1 (centres undefined),0.8% (inactive),-1
CCCn1c(C(O)c2ccc(OCC)cc2)nc2ccccc21 (centres undefined),-2.6% (inactive),-8.7
CCCNC(=O)Nc1ccccc1C(=O)Nc1ccc(OC)cc1,1.7% (inactive),13.6
Cc1cccc(CC(=O)Nc2c3c(nn2-c2cccc(Cl)c2)CS(=O)C3)c1 (centres undefined),1.2% (inactive),3.3
Cc1cccc(N2CCN(C(=O)C3CCN(S(=O)(=O)c4cnc[nH]4)CC3)CC2)c1C,-9.8% (inactive),-17
CN(C)CCCn1c(N)c(C#N)c2nc(C#N)c(C#N)nc21,-1% (inactive),1.8
COC(=O)c1ccc2c(=O)n(CC3CCCO3)c(=S)[nH]c2c1 (centres undefined),-2.1% (inactive),1.7
COc1ccc(-c2c(C)nn3c(N4CCC(C(=O)N5CCCCC5)CC4)cc(C)nc23)cc1OC,-3.5% (inactive),-8.8
CCN(Cc1nc2ccccc2c(=O)[nH]1)Cc1cc(=O)oc2cc(C)c(C)cc12,4.2% (inactive),13.1
